# An excerpt weighted towards active compounds, which were near 8% of everything screened.
# MCF10A rerep: inducers of DNA re-replication in MCF 10A breast cells; AID 624296; MCF 10A DNA re-replication, Hoechst nuclear intensity, 48 h; Potency, µM (highest dose often 46.1 µM), for inactives: at the top dose activity, positive = re-replication, usual class: activators; 2.9% of 350,000 active; also: % of control where 0% means no effect; nearly all actives have a fitted effect of over 50% in size
# KB-3-1 tox: kills parental KB-3-1 adenocarcinoma cells; KB-3-1 viability, CellTiter-Glo ATP luminescence, 72 h; Potency, µM (highest dose often 46.1 µM), actives largely listed as cytotoxic; 1.4% of 400,000 active; also: % is scaled to controls: 0 for no effect and ±100 for the full control effect; nearly all actives have a fitted effect of over 60% in size
#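 KB-3-1 cells, DMEM (no phenol red) + 10% FBS; compound by pin transfer, 72 h, 37 °C. Readout: CellTiter-Glo luminescence after 10 min. Data normalized, curve-fitted.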
# HT1080 IDH1KD tx: HT-1080 IDH1 knockdown cell toxicity (counter line). HT-1080 IDH1 knockdown viability, ATP luminescence, 48 h. Potency, µM (series often up to 46.1 µM), for inactives: at the top dose activity, negative = toxicity, actives largely listed as cytotoxic. 2% of 360,000 active. AID 686971;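 also: 0% = DMSO wells and -100% = cell-free medium wells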
#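 Assay cells: HT-1080 with IDH1 knockdown, 750 per well, RPMI/5% FBS. Exposure: 48 h at 37 °C following 2 h pre-incubation. Read: CellTiter-Glo luminescence; fitted concentration-response, curve class assigned.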
# SW480 rerep: inducers of DNA re-replication in SW480 colon cancer cells | SW480 DNA re-replication, Hoechst DNA content imaging, 48 h | Potency, µM (top dose mostly 46.1 µM), for inactives: at the top dose re-replication activation, hits mostly activators | 1.8% of 340,000 active | AID 624297; also: % of control where 0% means no effect; nearly all actives have a fitted effect of over 55% in size
#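 Readout is total intensity of Hoechst-stained nuclei, excited at 405 nm and collected at 500-530 nm. Compound treatment lasted 48 hr at 37 C in 5% CO2 before staining.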
# HT1080-NT tox: kills 2HG-producing HT-1080-NT fibrosarcoma cells; HT-1080-NT fibrosarcoma viability, CellTiter-Glo ATP luminescence, 48 h; AID 686970; 1.6% of 360,000 active; Potency, µM (doses to about 46.1 µM), without a hit: at the top dose activity, negative = less viability, hits mostly cytotoxic;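 also: NT is the 2HG producing partner of a matched IDH1 knockdown line; 0% = DMSO-treated cells and -100% = media-only wells without cells; nearly all actives have a fitted effect of over 55% in size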
#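 Compounds were tested in concentration-response format on HT-1080-NT cells for 48 hours at 37 degrees C. Cell viability came from CellTiter-Glo luminescence; curves were classified by r2, response magnitude and activity.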
# KB-V1 MDR tox: kills drug-selected multidrug resistant KB-V1 cells; Potency, µM (highest dose often 46.1 µM), hits mostly cytotoxic; AID 1347076; 3.4% of 400,000 active; KB-V1 MDR cells viability, CellTiter-Glo, 72 h; also: % is scaled to controls: 0 for no effect and ±100 for the full control effect; nearly all actives have a fitted effect of over 60% in size
#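 KB-V1 MDR subline cells in DMEM (phenol-red free, 10% FBS) exposed to compounds in qHTS concentration series for 72 h at 37 degrees C. Viability read by CellTiter-Glo luminescence; concentration-effect curves fitted after normalization and correction.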
# Starred values were filed as active, the others as inactive; i = inactive; ? = inconclusive; . = no result shown; [ ] = dose if it differs, or a comment. Calls follow the shape of the dose curve; as a rule, active = well fitted curve in the direction sought with a large enough effect; inconclusive = small, poorly fitted or top-dose-only effect, or another doubt; inactive = no such curve, though single readings can be large; an effect the other way counts as inactive or inconclusive. Potency is read from the fitted curve at half-maximal effect.
SMILES,MCF10A rerep,KB-3-1 tox,HT1080 IDH1KD tx,SW480 rerep,HT1080-NT tox,KB-V1 MDR tox
Cn1c(=O)oc2cc(S(=O)(=O)N3CCC(C(=O)N4CCN(c5ccc(F)cc5)CC4)CC3)ccc21,?,?,0.5%,?,0.0%,i
O=C(O)c1ccccc1-c1c2cc(Br)c(=O)cc-2oc2[c]([Hg])c(O)c(Br)cc12,0.1%[20.6 µM],.,.,-14.9%[20.6 µM],.,.
CC(=O)NCC(N)C(=O)c1ccc(Cl)c(Cl)c1 (configuration not stated),.,.,-12.5%,.,?,.
COc1cccc(N2CCN(Cc3ccc(Cl)cc3)CC2)c1,2.0%,i,-8.3%,-0.7%,6.2%,16.4µM*
O=C(/C=C/c1ccc2c(c1)OCO2)c1c(O)n(CCc2ccccc2)c(=O)[nH]c1=O,11.6µM*,?,0.0%,?,0.5%,13µM*
CC1N(C)c2cc(NC(=O)c3ccco3)c(P(=O)(Nc3ccc([N+](=O)[O-])cc3)N3CCOCC3)cc2C1(C)C (configuration not stated),?,?,10.3µM*,11.0%,?,i
Cc1cc(-c2ccccc2)cc(-c2ccccc2)[n+]1CCc1ccccc1,?,?,-88.5%,4.8%,-91.8%,i
CCn1c(O)c(C=NCc2cccs2)c(=O)n(CC)c1=S,?,i,5.7%,-1.5%,0.4%,i
c1ccc2c(CN3CCCCCCC3)c[nH]c2c1,11.2%,20.6µM*,?,?,-0.9%,14.6µM*
O=C1NC(=S)NC(=O)C1=Cc1cccn1-c1ccc(O)cc1,?,?,23.1µM*,-10.0%,?,i
O=C(Cc1cc(=O)oc2cc(O)ccc12)NN=Cc1ccc(N(CCCl)CCCl)cc1,?,i,-29.4%,?,-28.8%,i
COc1ccc(CNc2oc(-c3cccc4ccccc34)nc2P(=O)(OC)OC)cc1,20.6µM*,i,-2.9%,18.4µM*,-5.9%,i
NC(N)=N/N=C/c1cn(-c2ccccc2)nc1-c1cccs1,7.31µM*,i,-13.0%,-18.5%,-29.5%,?
Cc1cc(OCC(=O)N2CCN(CCc3ccccn3)CC2)cc(C)c1Cl,.,i,.,.,.,i
Cc1ccc(N/N=C/C=C/c2ccco2)cc1,11.6µM*,i,-6.0%,20.6µM*,-28.0%,i
COc1cccc(NP(=O)(Oc2ccc(Cl)cc2)Oc2ccc(Cl)cc2)c1,?,?,?,?,?,13µM*
Nc1c(C(=O)NCc2ccco2)c2nc3ccccc3nc2n1CCN1CCOCC1,16.4µM*,i,?,5.17µM*,?,?
CCc1ccc(N2C(=O)NC(=O)/C(=C/c3cccn3CCOc3ccc(C)cc3)C2=O)cc1,20.6µM*,i,15.6%,?,19.6%,i
O=c1[nH]/c(=C\c2ccc(N(CCCl)CCCl)cc2)c(=O)[nH]/c1=C\c1ccc(N(CCCl)CCCl)cc1,.,?,.,.,.,i
CCCCn1c(=O)c(C(=O)Nc2cccc(C)c2)c(O)c2ccccc21,3.7%,?,10.4%,-6.1%,13.0%,?
CC(C)(C)OC(=O)N1CC(O)CC1C(=O)OCC(=O)c1ccc(-c2ccccc2)cc1 (configuration not stated),?,i,1.2%,3.0%,-4.2%,?
Cc1cccc(NC(N)=S)c1,-4.6%,i,-3.7%,5.7%,-12.5%,i
COC(=O)C1=C(c2cc3ccccc3o2)C[C@@H]2CC[C@H]1N2C(=O)N1CCCC1,-8.3%,?,0.3%,-1.9%,3.7%,i
Oc1ccc(-[n+]2c(-c3ccccc3)cc(-c3ccccc3)cc2-c2ccccc2)cc1,?,i,20.6µM*,-3.2%,11.6µM*,i
CC(=O)O[C@@]12CO[C@@H]1C[C@H](O)[C@@]1(C)C(=O)[C@H](O)C3=C(C)[C@@H](O)C[C@@](O)([C@@H](OC(=O)c4ccccc4)C12)C3(C)C (some centres not stated),?,11.6µM*,?,?,?,i
O=S(=O)(c1ccc(F)c(F)c1F)N1CCN(c2ncnc3sccc23)CC1,?,?,-28.9%,?,-6.5%,2.31µM*
